Compounds without any hit were thinned out: in the full panel of roughly 83,000, 20% have a hit.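 48-hour exposure, single concentration, 96-well plates; percent growth endpoint where 0 means no net growth. Active: below 10.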 The source made the active and inactive calls.
system: ACHN renal; test: NCI-60 one-dose screen, 48 h (100 = growth as untreated, 0 = no growth, -100 = all killed); settings: 10 µM unless noted

Structure (SMILES)	growth
O=[N+]([O-])c1ccccc1NC1c2ccccc2Oc2ccccc21	71.2% (inactive)
C=CCn1c(SCC(=O)Nc2ccc(C(=O)/C=C/c3cc(OC)c(OC)c(OC)c3)cc2)nnc1-c1ccc(OC)cc1	-56.1% (active)
O=C(NCCNc1nccc(-c2c(-c3cccc(O)c3)nc3sccn23)n1)c1ccccc1O	46.1% (inactive)

system: CAKI-1 renal; test: as above; settings: 10 µM

Structure (SMILES)	growth
O=C(Nc1cccc(-n2ccc3c(NC(=O)c4ccccc4)nccc32)c1)Nc1cc(C(F)(F)F)cc(C(F)(F)F)c1	15.3% (inactive)
Nc1nccc2c1ccn2-c1cccc(NC(=O)c2ccc(N3CCOCC3)c(C(F)(F)F)c2)c1	-0.708% (active)
COc1ccc(-c2nn(-c3ccc(NC(=O)Nc4cc(C(F)(F)F)cc(C(F)(F)F)c4)cc3)cc2-c2ccncc2)cc1Cl	5.4% (active)
CN(C)CCS(=O)(=O)Nc1cc(-c2ccc3ncnc(Nc4ccc(F)c(Cl)c4)c3c2)cnc1Cl	-30.6% (active)
O=C(CSc1nnc(-c2cc3c([nH]c4ccccc43)c(-c3cccc(O)c3)n2)n1-c1ccccc1)c1ccccc1	45.5% (inactive)
O=C(Nc1cccc(-n2ccc3c(NC(=O)c4ccccc4)nccc32)c1)c1cc(N2CCOCC2)cc(C(F)(F)F)c1	23.5% (inactive)
CCC1(C(N)=O)CC2C=CC1CC2 (configuration not stated)	96.6% (inactive)
O=C1c2ccccc2OC=C(c2ccccc2)N1CCCCN1CCCCC1	101% (inactive)
O=S(=O)(Nc1cccc2cc(OS(=O)(=O)c3ccccc3)ccc12)c1ccccc1	71.4% (inactive)
COc1cc(CN(c2ccc(Cl)cc2)C2OC(=O)c3ccccc32)cc(OC)c1OC (configuration not stated)	69.1% (inactive)
O=C(Nc1ccc(-n2ccc3c(NC(=O)c4ccccc4)nccc32)cc1)c1cccc(C(F)(F)F)c1	19.4% (inactive)
O=C(Nc1ccc(-n2ccc3c(NC(=O)c4ccccc4)ncnc32)cc1)Nc1cccc(Cl)c1Cl	-26% (active)
CC1OC(n2c3ccccc3c3c4c(c5c6ccccc6[nH]c5c32)C(=O)N(CCN[C@@H]2CCC[C@H]2N)C4=O)CC(O)C1O (some centres not stated)	78.6% (inactive)
O=C(Nc1cccc(-n2ccc3c(NC(=O)c4ccccc4)nccc32)c1)c1cccc(C(F)(F)F)c1	9.21% (active)
CC(=O)c1cc2c(c(O)c1C)C(=O)C(=O)c1c(O)cccc1-2	-79.6% (active)
O=C1OC(N(Cc2ccc(Cl)cc2)c2ccccc2)c2ccccc21 (configuration not stated)	103% (inactive)
O=C1C(Cl)=C(Nc2ccccc2)C(=O)C(Cl)=C1Nc1ccccc1	106% (inactive)
O=S(=O)(CCN1CCOCC1)Nc1cncc(-c2ccc3ncnc(Nc4ccc(F)c(Cl)c4)c3c2)c1	72.3% (inactive)
COC1=C(OC)C(=O)C=CC1=O	115% (inactive)
O=C(NCCNc1nccc(-c2c(-c3cccc(O)c3)nc3sccn23)n1)Nc1cc(C(F)(F)F)cc(C(F)(F)F)c1	72.3% (inactive)
CCn1c(SC)nnc1-c1cc2c([nH]c3ccccc32)c(-c2cccc(O)c2)n1	25.3% (inactive)
C=CC(=O)Nc1cccc(Nc2nc(Nc3ccc(OCCOC(F)F)cc3)ncc2F)c1	11.3% (inactive)
NC(=O)C1=C[C@H]2[C@H]3C=C[C@@]2(O)C(=O)O[C@@H]3O1	46.5% (inactive)
O=C(Nc1ccc(-n2ccc3c(NC(=O)c4ccccc4)ncnc32)cc1)Nc1ccc(Cl)c(C(F)(F)F)c1	-36.8% (active)
O=C(Nc1ccc(-n2cc(-c3ccncc3)c(-c3ccc(O)c(Cl)c3)n2)cc1)Nc1cc(C(F)(F)F)cc(C(F)(F)F)c1	46.6% (inactive)
c1ccc(CNCCN(CCNCc2ccccn2)Cc2ccc3ccccc3c2)nc1	-81.8% (active)
O=[N+]([O-])c1ccccc1NC1c2ccccc2Oc2ccccc21	45.6% (inactive)
C=CCn1c(SCC(=O)Nc2ccc(C(=O)/C=C/c3cc(OC)c(OC)c(OC)c3)cc2)nnc1-c1ccc(OC)cc1	16.5% (inactive)
O=C(NCCNc1nccc(-c2c(-c3cccc(O)c3)nc3sccn23)n1)c1ccccc1O	24.3% (inactive)

Source: PubChem BioAssay (NCI)
